# GLP-1R agonist: GLP-1 receptor (human) agonism | HEK293 GLP-1R CRE-luciferase, luminescence, 4-6 h; cells express a hypersensitive GLP-1R form | Potency, µM (highest dose often 45.6 µM), inactives show top-dose activation, usual class: activators | 0.007% of 380,000 active | AID 624172; further: potency means the concentration at half of the fitted maximal effect; % of control where 0% means no effect
# Target sequence (P43220 whole entry, looked up): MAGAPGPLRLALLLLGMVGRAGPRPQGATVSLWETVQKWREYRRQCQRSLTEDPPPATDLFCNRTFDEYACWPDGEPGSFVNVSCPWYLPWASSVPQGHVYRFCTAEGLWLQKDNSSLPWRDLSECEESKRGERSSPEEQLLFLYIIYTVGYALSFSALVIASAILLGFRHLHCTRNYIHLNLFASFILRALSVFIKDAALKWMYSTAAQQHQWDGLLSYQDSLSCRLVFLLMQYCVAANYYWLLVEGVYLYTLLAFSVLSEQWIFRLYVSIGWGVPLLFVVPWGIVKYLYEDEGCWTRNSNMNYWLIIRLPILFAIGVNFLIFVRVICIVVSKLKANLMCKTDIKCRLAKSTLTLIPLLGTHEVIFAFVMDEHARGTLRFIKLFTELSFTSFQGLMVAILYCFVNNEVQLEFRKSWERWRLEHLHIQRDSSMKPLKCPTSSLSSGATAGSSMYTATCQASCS
# TRPML1 blocker: blocks the human TRPML1 channel; Q9GZU1; TRPML1-inducible cells, Ca2+ dye fluorescence, FDSS; active compounds read low; inhibition of EC80 agonist-evoked calcium signal; activity change, negative = inhibition, % (test concentration not listed); 0.02% of 390,000 active; in the data active means activity change below about -50%; inconclusive means between about -30% and that limit;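 further: stimulus is agonist 54-4 at its EC80 concentration; on the % scale 0 is the no-effect control and ±100 the full control effect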
#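 TRPML1-DL cells, Tet-induced overnight (~16 h, 37 °C) at 1,500 cells/well, were loaded with Ca8 no-wash dye plus quencher for 45-90 min at room temperature. Compounds were pinned during FDSS kinetic reading; agonist 54-4 at EC80 (4 uM final) then added.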
# GLP1R cytotox: cytotoxicity in counter-screen for GLP-1R inverse agonists; HEK293 cAMP-luciferase reporter cells, luminescence, 24 h; Potency, µM (doses to about 38.3 µM), for the others: at the top dose activity change, negative = inhibition, actives largely listed as inhibitors; 0.13% of 410,000 active; AID 624418;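 further: loss of luciferase light is scored as toxicity; potency means the concentration at half of the fitted maximal effect; on the % scale 0 is the no-effect control and ±100 the full control effect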
#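 A 23 nL compound transfer followed 12 hours of cell culture at 37 deg C; exposure then lasted 24 hr. Luciferase assay detection reagent was dispensed and plates read for luminescence after a 12 min room-temperature wait.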
# GLP-1R inv ag: inverse agonists of human GLP-1 receptor. P43220. AID 624417. Potency, µM (titrated, usually from 38.3 µM), without a hit: top-dose activity change, negative = inhibition, hits mostly inhibitors. HEK293 GLP-1R CRE-luciferase, luminescence, 24 h; GLP-1R form is constitutively active. 1.6% of 410,000 active; further: potency means the concentration at half of the fitted maximal effect; on the % scale 0 is the no-effect control and ±100 the full control effect; nearly all actives have a fitted effect of over 55% in size
#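 HEK293 cells stably co-expressing constitutively active GLP-1R and a cAMP-responsive luciferase reporter were seeded in DMEM with 10% Nu serum, given compounds after 12 h, and incubated 24 h at 37 deg C. Luminescence was then read.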
# TRPML1 ag: activates the human TRPML1 channel. Q9GZU1. TRPML1-expressing cells, Ca2+ dye fluorescence, FDSS. activation, % (test concentration not listed). 0.12% of 410,000 active. AID 624414; in the data active means activation above about 50%; inconclusive means mostly about 30% to 49%; further: 0% is about no effect
#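 In this qHTS format, compounds were pin-transferred onto Ca8-dye-loaded TRPML1-DL cells induced with Tet overnight, and intracellular Ca2+ fluorescence was recorded kinetically for 110 s after a 10 s baseline. A subsequent 4uM final 54-4 (EC80) addition followed by a second 110 s read served as the antagonist phase.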
# * = called active by the depositor; i = inactive; ? = inconclusive; . = no result given. In the library only some 1.8% were active in any assay of this set; here they are far more common. Unless noted, the call rests on the fitted dose curve; in most records, active means well fitted curve in the direction sought with a large enough effect; inconclusive means small, poorly fitted or top-dose-only effect, or another doubt; inactive means no such curve, though single readings can be large; an effect the other way counts as inactive or inconclusive.
SMILES,GLP-1R agonist,TRPML1 blocker,GLP1R cytotox,GLP-1R inv ag,TRPML1 ag
N#CC(c1cccc(C(F)(F)F)c1)(c1ncc(C(F)(F)F)cc1Cl)N1CCOCC1 (configuration not stated),-12%,-7,2%,-1%,56*
Cc1c(C(=O)NCC(c2ccco2)N2CCCC2)sc2ccccc12 (configuration not stated),13%,22,-1%,8.9µM*,-1
C=CCNC(=O)c1onc(CSc2ccc(Cl)cc2)c1C(=O)NCC=C,32%,31,?,13µM*,1
C=CCn1c(Sc2ncc([N+](=O)[O-])s2)n[nH]c1=O,-8%,-12,8.9µM*,?,0
Cn1nc(-c2ccccc2)cc1NC(=O)c1ccccc1,1%,-3,-19%,?,-1
CCCCCn1c(-c2ccc(OC)c(OC)c2)nc2ccccc21,.,-4,-18%,?,3
Cc1ccc2c(c1)/C(=C/c1ccccc1)C(=O)N2,9%,-12,-6%,?,-1
C/C(=N\NC(=S)Nc1c(C)cccc1C)c1ccc(O)cc1,16%,.,?,10µM*,.
CCOC(=O)/C=C1/SCC(=O)N1Cc1ccc(Br)cc1,11%,1,-8%,5.6µM*,0
CCN(CC)c1ccc(N=Nc2nn(C)c(C)c2[N+](=O)[O-])cc1,18%,19,4.5µM*,6%,2
Cc1ccc(F)cc1NC(=O)COC(=O)c1ccc(S(C)(=O)=O)c([N+](=O)[O-])c1,.,.,.,.,0
O=C(Nc1ccccc1)N(Cc1ccccc1)CC(O)C(F)(F)F (configuration not stated),-7%,4,-19%,-2%,0
Nc1nc(N)c2cc([N+](=O)[O-])ccc2n1,24%,-5,0%,60%,0
CC(=NNC(=S)N1CCN(C2CCCCCC2)CC1)c1ccccn1,6%,16,0.32µM*,-70%,0
CC(C)(C)CC(C)(C)N=C1Nc2cc(Cl)c(Cl)cc2N[C@]12C[C@H]1CCCC(=O)N3CC[C@@H](C2)[C@@H]13,.,.,.,.,0
CCC(C)Sc1cccc(-c2nc3cnccn3c2NC2CCCCC2)c1 (configuration not stated),-2%,-2,113%,10µM*,1
CCC1([N+](=O)[O-])COC(C=Cc2ccccc2)OC1 (configuration not stated),11%,6,-3%,?,0
CCOC(=O)c1sc(NC(=S)NC(=O)CC(C)C)cc1C,4%,-2,?,10µM*,-1
CC1=CC(=O)C(C(C)C)=C/C1=N/OS(=O)(=O)c1ccccc1,-15%,-5,?,?,50*
CSc1ccc(CNC(=O)c2ccccc2NC(=O)c2nsc3ccccc23)cc1,.,6,2%,10%,1
COc1cc(-c2noc(-c3ccc(N(C)C)c([N+](=O)[O-])c3)n2)cc(OC)c1OC,.,-4,-3%,3%,0
Cc1cc(C)c(C)c(OCCNCc2ccccc2)c1,12%,-9,-2%,?,1
CCCCOC1CC(c2ccc(OCc3ccc(OC)cc3)c(OC)c2)N(C)O1 (configuration not stated),11%,-7,-17%,10µM*,1
Cc1ccc(C)c(N(C(=O)c2nsc(Cl)c2Cl)C(C(=O)NC2CCCC2)c2ccc(O)cc2)c1 (configuration not stated),0%,-13,9%,5.6µM*,1
Cc1ccc(Cl)cc1N1CCN(CC(=O)Nc2ccc(CN3CCCCC3)cc2)CC1,-12%,6,?,11µM*,7
SMILES,GLP-1R agonist,TRPML1 blocker,GLP1R cytotox,GLP-1R inv ag,TRPML1 ag
Brc1ccc(N/N=C(/N=Nc2nn[nH]n2)c2ccccc2)cc1,9%,12,?,1.3µM*,4
Cc1cc(C)n(CC(O)Cn2c3ccccc3c3ccccc32)c(=O)n1 (configuration not stated),-1%,11,-4%,16%,2
C[C@@H]1[C@H](c2ccccc2)OCCS(=O)(=O)N1Cc1ccc(Cl)cc1,.,.,.,.,0
CC(C)(C)n1ncc2c(=O)n(Cc3ccccc3CS(=O)(=O)c3ccccc3)cnc21,.,-7,.,.,1
O=P(O)(O)OC[C@@H](O)CO,19%,.,.,.,.
O=C(Nc1ccccc1)Nc1csc2ccccc12,0%,-1,0%,8.9µM*,0
Cc1ccc(-c2nnc(N3CCN(C(=O)COc4ccccc4)CC3)c3ccccc23)cc1,-10%,6,?,-11%,2
O=C(NCCc1ccccc1F)c1ccc2c(c1)OCCO2,-3%,26,15%,0.89µM*,0
CC(C)C(=O)NCCc1nc2ccccc2n1CCCOc1ccc(Cl)cc1,8%,2,?,?,0
CCn1cc2nc(SCC(=O)Nc3ccc(C)cc3)n(Cc3ccc(C)cc3)c(=O)c2n1,.,10,-7%,?,0
CC(=O)NNC(=O)c1[nH]c2ccc(Br)cc2c1-c1ccccc1,-4%,3,0%,10µM*,1
O=C(NCc1ccncc1)c1ccc(Cl)c(S(=O)(=O)N2CCCCC2)c1,0%,-5,0%,-16%,1
CCSc1nc(C)cc(C)c1S(=O)(=O)c1ccccc1C,-27%,46,-3%,8.9µM*,2
CC(=O)NC(CCC(N)=O)C(=O)O (configuration not stated),-1%,.,.,.,.
COc1ccc(CN2CSC(=S)N(Cc3ccccc3)C2)cc1,21%,0,?,10µM*,0
Cc1ccc(NC(=O)CN2CCC(Cc3ccccc3)CC2)cc1S(=O)(=O)N(C)C,-3%,-12,-13%,8.9µM*,2
COc1cc2c(c(OC)c1OC)-c1c(cc3c(c1OC)OCO3)CC(C)C(C)(O)C2 (configuration not stated),-3%,.,.,.,.
Cc1ccc(C2(c3ccccc3)NC(=O)N(CC(=O)NCc3ccccc3)C2=O)cc1C (configuration not stated),0%,-3,-17%,6.3µM*,1
CCOc1ccc(C(=O)Nc2cccc(-c3nc4cccnc4s3)c2C)cc1OCC,.,8,-3%,2%,0
CCOC(=O)c1c(Nc2cccc(C)c2)nnc(-c2ccccc2)c1-c1ccccc1,-4%,68,-7%,?,5
CCc1ccccc1NC(=O)Nc1cccn(Cc2ccccc2F)c1=O,9%,12,-6%,10µM*,5

# High-throughput results from PubChem BioAssay.
